Shown are actives, neighbours in structure and some others; about 0.87% of the full set was active somewhere.
APEX1 inh: qHTS Assay for Inhibitors of the Human Apurinic/apyrimidinic Endonuclease 1 (APE1) | recombinant APE1, TAMRA/BHQ-2 abasic DNA cleavage fluorescence | Potency, µM (titrated, usually from 65.8 µM), usual class: inhibitors | actives 0.35% (n = 350,000) | AID 2517, 2012; note: nearly all actives have a fitted effect of over 55% in size
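Substrate: short duplex with […] THF abasic site, 5'-TAMRA and 3'-BHQ-2, 50 nM final. APE1 at 0.75 nM, preincubated 15 min RT with compound. Fluorescence increase from first to third read measured activity.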
TDP1 inh: qHTS Assay for Inhibitors of Tyrosyl-DNA Phosphodiesterase (TDP1); actives 0.28% (n = 350,000); Potency, µM (series often up to 130 µM), actives largely listed as inhibitors; recombinant TDP1, AlphaScreen DNA substrate cleavage; AID 485290, 2010; Tyrosyl-DNA phosphodiesterase 1 (Homo sapiens), Q9NUW8; note: nearly all actives have a fitted effect of over 40% in size
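Signal: AlphaScreen proximity between streptavidin donor and anti-FITC acceptor beads on intact substrate. Reaction: Tdp1 1 nM, substrate 15 nM final, 5 min RT after 15 min compound preincubation.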
RECQ1 inh: qHTS Assay for Inhibitors of RecQ-Like Dna Helicase 1 (RECQ1); AID 2549, 2010; Potency, µM (titrated, usually from 57.3 µM), usual class: inhibitors; actives 0.54% (n = 240,000); RECQ1 DNA unwinding, red fluorescence kinetic read; ATP-dependent DNA helicase Q1 (Homo sapiens), P46063; note: nearly all actives have a fitted effect of over 30% in size
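RECQ1T1 50 nM; forked duplex (20 bp + 30-nt ss tails) 200 nM, ATP 2 mM final; pH 8.0, 2 mM MgCl2, 2.5 ug/ml poly(dI-dC); 15 min compound preincubation; discontinuous kinetic read over 2 h at RT.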
BLM helicase inh: qHTS Assay for Inhibitors of Bloom's syndrome helicase (BLM) | RecQ-like DNA helicase BLM (Homo sapiens), P54132 | AID 2528, 2010 | Potency, µM (doses to about 56.1 µM), most hits filed as inhibitors | actives 0.2% (n = 350,000) | recombinant BLM DNA unwinding, fluorescence dequenching; note: nearly all actives have a fitted effect of over 35% in size
KAT2A inh: qHTS Assay for Inhibitors of GCN5L2; actives 0.21% (n = 390,000); Potency, µM (top dose mostly 58.9 µM), most hits filed as inhibitors; AID 504327, 2011; GCN5L2 HAT assay, ThioGlo1 CoA-SH fluorescence; Histone acetyltransferase KAT2A (Homo sapiens), Q92830
Target sequence (Q92830 whole entry, looked up): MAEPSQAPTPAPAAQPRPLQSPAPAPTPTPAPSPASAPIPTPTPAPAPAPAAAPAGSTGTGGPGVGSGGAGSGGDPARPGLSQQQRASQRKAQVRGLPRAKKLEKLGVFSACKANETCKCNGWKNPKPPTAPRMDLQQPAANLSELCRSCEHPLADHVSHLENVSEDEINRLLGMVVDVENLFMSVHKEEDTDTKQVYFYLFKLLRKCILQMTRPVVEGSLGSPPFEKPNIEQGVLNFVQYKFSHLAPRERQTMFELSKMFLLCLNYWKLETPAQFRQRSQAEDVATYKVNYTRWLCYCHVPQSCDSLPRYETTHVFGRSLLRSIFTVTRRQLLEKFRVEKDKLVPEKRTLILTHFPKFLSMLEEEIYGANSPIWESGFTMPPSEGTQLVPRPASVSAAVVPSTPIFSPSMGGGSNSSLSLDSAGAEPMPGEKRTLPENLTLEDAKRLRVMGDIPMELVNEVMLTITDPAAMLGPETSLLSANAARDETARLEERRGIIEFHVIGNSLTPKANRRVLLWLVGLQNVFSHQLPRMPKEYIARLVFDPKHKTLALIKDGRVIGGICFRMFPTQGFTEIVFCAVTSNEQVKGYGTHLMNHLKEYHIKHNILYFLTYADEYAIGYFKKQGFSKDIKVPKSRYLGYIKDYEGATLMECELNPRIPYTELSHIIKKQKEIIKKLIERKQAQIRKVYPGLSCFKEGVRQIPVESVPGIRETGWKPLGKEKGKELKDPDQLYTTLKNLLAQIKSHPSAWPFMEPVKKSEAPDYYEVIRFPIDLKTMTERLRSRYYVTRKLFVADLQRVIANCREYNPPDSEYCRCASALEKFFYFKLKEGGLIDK
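GCN5L2 (20nM final) in 50mM HEPES, 0.1mM EDTA pH 7.5, 0.01% Tween-20 was preincubated 15 min at room temperature with compound, then given ThioGlo1 (50uM), H3(1-25) peptide (75uM) and acetyl-CoA (70uM); CoA-thiol fluorescence (Ex340/Em540) was read at 0 and 20 min.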
Hits are given with their value; ! = not active in a repeat. Calls come from the whole dose curve; as a rule, active = well fitted curve in the direction sought with a large enough effect; inconclusive = small, poorly fitted or top-dose-only effect, or another doubt; inactive = no such curve, though single readings can be large; an effect the other way counts as inactive or inconclusive.

What do the screens show for `COc1ccc(CCN2C(=O)C3C4CC(C5C(C(N)=O)=NOC45)C3C2=O)cc1OC` (configuration not stated)?
APEX1 inh: inconclusive; TDP1 inh: 12.6µM; RECQ1 inh: inactive; BLM helicase inh: inactive; KAT2A inh: inactive

What do the screens show for `CC1=CC2=NC(=O)/C(=C\c3cc(C)n(-c4ccccc4F)c3C)C(=N)N2O1`?
APEX1 inh: inactive; TDP1 inh: inactive; RECQ1 inh: inactive; BLM helicase inh: inactive; KAT2A inh: inactive

What do the screens show for `Cc1ccc(-c2cc(C(=O)N3CCN(c4ccc(F)cc4)CC3)c3ccccc3n2)o1`?
APEX1 inh: inconclusive; TDP1 inh: inactive; RECQ1 inh: inactive; BLM helicase inh: inactive; KAT2A inh: inactive

What do the screens show for `O=C(N/N=C1/C(=O)c2cccc3cccc1c23)c1ccc(Cl)cc1`?
APEX1 inh: inactive; RECQ1 inh: inactive; BLM helicase inh: 10µM; KAT2A inh: inactive

Results for O=C(CN1C(=O)/C(=C/c2ccco2)SC1=S)Nc1ccc(C(=O)O)c(O)c1 ?
APEX1 inh: inconclusive; BLM helicase inh: inactive; KAT2A inh: inconclusive

How did O=C(COc1ccc(Cl)cc1)NCc1n[nH]c(=O)c2ccccc12 do in these assays?
APEX1 inh: inactive; TDP1 inh: 56.2µM; KAT2A inh: inactive

What do the screens show for `COc1ccc(C(=O)Nc2ccnn2C2CCN(Cc3ccc4nonc4c3)CC2)cc1`?
APEX1 inh: 5.32µM; TDP1 inh: 22.4µM; BLM helicase inh: inactive; KAT2A inh: inactive

What do the screens show for `COc1cccc(O)c1O`?
APEX1 inh: 2.5µM; TDP1 inh: inactive; RECQ1 inh: inactive; BLM helicase inh: inactive; KAT2A inh: inactive

Results for CN1C(=O)CC(N2CCC(C(N)=O)CC2)C1=O (configuration not stated) ?
APEX1 inh: inactive; TDP1 inh: inactive; RECQ1 inh: inactive; BLM helicase inh: inactive; KAT2A inh: inactive

What do the screens show for `COc1ccc(-c2ccc3c(c2)c(-c2cccs2)c(-c2cc(OC)cc(OC)c2)n3C)cc1`?
APEX1 inh: inactive; TDP1 inh: inactive; KAT2A inh: 20µM

How did CN1CCN(S(=O)(=O)c2ccc3c(c2)C(C)(C)C(=O)N3C)CC1 do in these assays?
APEX1 inh: inactive; BLM helicase inh: inactive; KAT2A inh: inactive

What do the screens show for `O=C(OCCN1CCOCC1)c1ccccc1`?
APEX1 inh: inactive; TDP1 inh: inactive; BLM helicase inh: inactive; KAT2A inh: inactive

What do the screens show for `Nc1ccc(/C=C/c2ccc(N)cc2S(=O)(=O)O)c(S(=O)(=O)O)c1`?
BLM helicase inh: inactive; KAT2A inh: 13µM

How did CC(=O)c1cccc(OCC(=O)N(C)CC(=O)NCc2ccco2)c1 do in these assays?
APEX1 inh: 9.5µM; TDP1 inh: 7.1µM; KAT2A inh: inactive

How did Cc1cc(Cl)ccc1NC(=O)CN1C(=O)C(=O)c2ccccc21 do in these assays?
TDP1 inh: inactive; BLM helicase inh: inactive; KAT2A inh: inactive

How did Cc1cccc(C)c1NC(=O)CN1CCN(C(=O)c2ccc(OCc3cn4ccccc4n3)cc2)CC1 do in these assays?
APEX1 inh: inactive; TDP1 inh: 45µM; KAT2A inh: inactive

Results for CCOC(=O)C1=C(CSc2nc(-c3ccccc3)ccc2C#N)OC(N)=C(C#N)C1c1ccccc1 (configuration not stated) ?
APEX1 inh: inactive; TDP1 inh: inactive; RECQ1 inh: 22µM; BLM helicase inh: inactive; KAT2A inh: inactive

How did Cc1cc(Cl)ccc1NS(=O)(=O)c1c(C(=O)N2CCC(C)CC2)c(C)n(C)c1C do in these assays?
TDP1 inh: inactive; BLM helicase inh: inactive; KAT2A inh: inactive

How did Cc1c(CCC(=O)O)c(=O)oc2cc(O)ccc12 do in these assays?
APEX1 inh: inactive; TDP1 inh: inactive; RECQ1 inh: inactive; BLM helicase inh: inactive; KAT2A inh: 28.2µM

Results for COC1=C(N)C(=O)c2nc(-c3nc(C(=O)O)c(C)c(-c4ccc(OC)c(OC)c4O)c3N)ccc2C1=O ?
APEX1 inh: inactive; TDP1 inh: inactive; RECQ1 inh: inactive; BLM helicase inh: 3.55µM; KAT2A inh: inactive

Assay outcomes from PubChem BioAssay.
